Experimental data published in the supplement of paper PMC10849652.
Of roughly 8,800 targets only a part is listed; those with a hit were picked by preference. About 0.5% of all pairs of compound and target were hits.

Each target was assayed with C1CCN(C1)C(=O)NC2=CC=CC(=C2)NC3=NC=C(C(=N3)NCCC4=CN=CN4)Br (assay: log2 fold change, soluble protein after heating vs DMSO (PISA); higher = thermal stabilisation; K562 lysate, 10 uM; active = over 0.2 and 3.5 SD of the protein, either way, in both replicates (recomputed)).
In short: (§1)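 The values are log-two fold changes in thermal stability compared with solvent controls and come from duplicates. They were obtained by TMTpro 16plex LC-MS/MS, with channel sums equalised, on the supernatant after 21,000xg for 90 min. That supernatant came from crude K562 extract at 1 mg/mL protein treated with 10 μM compound for 30 min, heated for 3 min across 48°C-58°C, pooled and brought to 0.5% NP-40 at 4°C.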

Chain of UniProt Q12933 (Q12933 whole entry, looked up): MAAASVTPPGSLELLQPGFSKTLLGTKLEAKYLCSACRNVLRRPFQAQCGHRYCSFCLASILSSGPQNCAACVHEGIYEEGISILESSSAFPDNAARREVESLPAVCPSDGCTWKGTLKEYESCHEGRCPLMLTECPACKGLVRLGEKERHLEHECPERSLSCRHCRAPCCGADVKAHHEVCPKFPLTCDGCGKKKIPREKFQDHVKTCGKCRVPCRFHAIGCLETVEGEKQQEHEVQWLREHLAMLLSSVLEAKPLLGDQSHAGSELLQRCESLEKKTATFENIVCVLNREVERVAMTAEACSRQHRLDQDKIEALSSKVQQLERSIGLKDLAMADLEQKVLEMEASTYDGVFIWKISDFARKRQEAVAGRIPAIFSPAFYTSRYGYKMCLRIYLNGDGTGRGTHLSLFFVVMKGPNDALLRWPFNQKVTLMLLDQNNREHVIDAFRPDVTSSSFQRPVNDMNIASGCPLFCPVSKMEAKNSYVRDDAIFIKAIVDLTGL
Chain of UniProt Q9H892 (Q9H892 whole entry, looked up): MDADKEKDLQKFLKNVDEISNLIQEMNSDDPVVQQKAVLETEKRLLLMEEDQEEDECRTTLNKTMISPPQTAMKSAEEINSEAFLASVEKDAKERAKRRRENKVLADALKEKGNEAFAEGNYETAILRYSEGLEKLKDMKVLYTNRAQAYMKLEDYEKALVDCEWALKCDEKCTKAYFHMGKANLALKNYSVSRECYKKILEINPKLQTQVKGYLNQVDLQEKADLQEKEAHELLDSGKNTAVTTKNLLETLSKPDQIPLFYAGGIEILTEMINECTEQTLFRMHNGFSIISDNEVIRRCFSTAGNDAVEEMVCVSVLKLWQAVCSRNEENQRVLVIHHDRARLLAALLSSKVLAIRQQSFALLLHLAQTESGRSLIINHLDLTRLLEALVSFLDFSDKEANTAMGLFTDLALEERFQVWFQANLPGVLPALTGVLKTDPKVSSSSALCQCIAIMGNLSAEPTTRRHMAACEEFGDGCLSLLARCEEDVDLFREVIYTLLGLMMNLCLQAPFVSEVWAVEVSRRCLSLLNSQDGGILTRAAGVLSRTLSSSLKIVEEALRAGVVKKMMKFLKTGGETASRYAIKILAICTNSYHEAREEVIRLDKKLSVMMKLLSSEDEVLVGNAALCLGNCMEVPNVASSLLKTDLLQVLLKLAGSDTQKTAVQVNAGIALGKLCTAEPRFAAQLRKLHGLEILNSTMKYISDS
Chain of UniProt Q14258 (Q14258 whole entry, looked up): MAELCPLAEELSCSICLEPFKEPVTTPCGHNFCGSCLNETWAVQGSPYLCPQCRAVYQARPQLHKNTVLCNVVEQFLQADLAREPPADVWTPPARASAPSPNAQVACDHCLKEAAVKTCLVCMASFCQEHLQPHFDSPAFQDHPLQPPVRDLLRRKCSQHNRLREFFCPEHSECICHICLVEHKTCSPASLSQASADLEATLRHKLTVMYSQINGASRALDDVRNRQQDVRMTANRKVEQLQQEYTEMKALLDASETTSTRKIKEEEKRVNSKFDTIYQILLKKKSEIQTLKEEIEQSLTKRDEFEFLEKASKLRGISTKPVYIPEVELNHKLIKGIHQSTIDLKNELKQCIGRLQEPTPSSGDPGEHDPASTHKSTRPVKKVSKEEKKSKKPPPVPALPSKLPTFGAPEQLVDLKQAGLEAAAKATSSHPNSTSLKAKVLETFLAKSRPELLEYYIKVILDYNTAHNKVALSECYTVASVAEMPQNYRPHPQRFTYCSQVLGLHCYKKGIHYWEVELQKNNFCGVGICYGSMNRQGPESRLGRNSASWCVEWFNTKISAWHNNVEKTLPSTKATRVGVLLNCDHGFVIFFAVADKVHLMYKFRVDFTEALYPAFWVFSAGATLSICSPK
Chain of UniProt Q8N0Z6 (Q8N0Z6 whole entry, looked up): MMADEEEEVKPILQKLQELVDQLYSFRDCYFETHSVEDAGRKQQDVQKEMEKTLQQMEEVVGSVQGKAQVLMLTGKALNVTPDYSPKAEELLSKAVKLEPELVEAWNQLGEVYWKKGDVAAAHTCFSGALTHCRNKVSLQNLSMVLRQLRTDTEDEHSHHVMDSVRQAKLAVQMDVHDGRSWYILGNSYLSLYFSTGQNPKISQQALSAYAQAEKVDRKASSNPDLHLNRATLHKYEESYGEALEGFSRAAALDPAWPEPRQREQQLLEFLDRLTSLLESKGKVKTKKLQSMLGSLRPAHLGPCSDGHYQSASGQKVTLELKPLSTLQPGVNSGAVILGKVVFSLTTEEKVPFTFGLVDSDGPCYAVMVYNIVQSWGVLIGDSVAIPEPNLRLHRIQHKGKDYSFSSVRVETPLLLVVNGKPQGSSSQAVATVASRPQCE
Chain of UniProt Q9UNY4 (Q9UNY4 whole entry, looked up): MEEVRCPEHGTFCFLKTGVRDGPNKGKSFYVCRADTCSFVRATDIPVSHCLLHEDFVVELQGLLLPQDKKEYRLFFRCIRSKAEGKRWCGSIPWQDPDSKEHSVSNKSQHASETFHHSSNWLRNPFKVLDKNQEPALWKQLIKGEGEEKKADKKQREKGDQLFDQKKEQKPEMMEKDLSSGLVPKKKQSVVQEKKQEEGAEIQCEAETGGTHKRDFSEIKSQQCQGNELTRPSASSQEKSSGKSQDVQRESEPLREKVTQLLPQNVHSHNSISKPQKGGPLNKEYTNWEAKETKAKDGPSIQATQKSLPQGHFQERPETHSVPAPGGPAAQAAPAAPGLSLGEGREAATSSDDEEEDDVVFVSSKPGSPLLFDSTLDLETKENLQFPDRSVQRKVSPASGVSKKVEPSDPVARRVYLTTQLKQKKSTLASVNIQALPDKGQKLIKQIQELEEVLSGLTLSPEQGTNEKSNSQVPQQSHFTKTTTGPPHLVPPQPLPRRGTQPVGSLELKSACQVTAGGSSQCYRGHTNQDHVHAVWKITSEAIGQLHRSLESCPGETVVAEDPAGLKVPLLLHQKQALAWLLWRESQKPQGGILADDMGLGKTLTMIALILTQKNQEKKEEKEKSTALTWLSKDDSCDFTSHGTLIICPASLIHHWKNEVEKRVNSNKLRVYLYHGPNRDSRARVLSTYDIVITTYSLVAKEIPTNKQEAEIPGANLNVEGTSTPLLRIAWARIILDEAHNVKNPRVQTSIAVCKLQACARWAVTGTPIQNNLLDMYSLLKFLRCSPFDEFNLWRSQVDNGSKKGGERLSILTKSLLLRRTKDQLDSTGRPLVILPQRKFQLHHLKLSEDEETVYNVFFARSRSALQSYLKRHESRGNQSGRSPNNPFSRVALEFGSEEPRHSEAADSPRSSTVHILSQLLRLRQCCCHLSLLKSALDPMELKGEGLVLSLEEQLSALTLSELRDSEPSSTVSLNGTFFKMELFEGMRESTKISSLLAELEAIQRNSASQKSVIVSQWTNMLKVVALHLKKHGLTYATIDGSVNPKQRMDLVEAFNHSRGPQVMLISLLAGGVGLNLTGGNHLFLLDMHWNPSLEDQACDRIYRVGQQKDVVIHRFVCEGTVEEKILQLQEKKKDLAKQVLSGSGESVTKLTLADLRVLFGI
Chain of UniProt Q5U3C3 (Q5U3C3 whole entry, looked up): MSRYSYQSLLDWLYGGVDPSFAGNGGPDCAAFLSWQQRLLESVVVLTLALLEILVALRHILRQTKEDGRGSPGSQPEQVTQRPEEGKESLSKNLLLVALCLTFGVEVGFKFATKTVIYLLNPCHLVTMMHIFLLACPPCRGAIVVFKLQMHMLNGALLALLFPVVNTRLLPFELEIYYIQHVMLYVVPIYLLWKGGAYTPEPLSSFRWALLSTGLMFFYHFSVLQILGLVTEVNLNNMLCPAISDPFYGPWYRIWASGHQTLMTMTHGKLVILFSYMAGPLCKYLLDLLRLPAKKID
Chain of UniProt O43493 (O43493 whole entry, looked up): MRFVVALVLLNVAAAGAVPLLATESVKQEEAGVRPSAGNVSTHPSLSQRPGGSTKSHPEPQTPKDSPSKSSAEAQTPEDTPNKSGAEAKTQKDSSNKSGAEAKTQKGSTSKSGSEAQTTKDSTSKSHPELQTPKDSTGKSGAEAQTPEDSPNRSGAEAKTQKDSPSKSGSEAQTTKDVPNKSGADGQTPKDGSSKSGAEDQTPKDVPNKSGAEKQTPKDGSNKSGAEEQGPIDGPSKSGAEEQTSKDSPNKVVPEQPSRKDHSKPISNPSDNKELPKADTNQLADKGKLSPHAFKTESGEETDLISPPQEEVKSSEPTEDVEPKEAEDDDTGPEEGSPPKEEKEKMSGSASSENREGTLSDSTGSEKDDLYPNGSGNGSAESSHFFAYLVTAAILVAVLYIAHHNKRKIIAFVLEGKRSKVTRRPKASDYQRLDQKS
Chain of UniProt Q01085 (Q01085 whole entry, looked up): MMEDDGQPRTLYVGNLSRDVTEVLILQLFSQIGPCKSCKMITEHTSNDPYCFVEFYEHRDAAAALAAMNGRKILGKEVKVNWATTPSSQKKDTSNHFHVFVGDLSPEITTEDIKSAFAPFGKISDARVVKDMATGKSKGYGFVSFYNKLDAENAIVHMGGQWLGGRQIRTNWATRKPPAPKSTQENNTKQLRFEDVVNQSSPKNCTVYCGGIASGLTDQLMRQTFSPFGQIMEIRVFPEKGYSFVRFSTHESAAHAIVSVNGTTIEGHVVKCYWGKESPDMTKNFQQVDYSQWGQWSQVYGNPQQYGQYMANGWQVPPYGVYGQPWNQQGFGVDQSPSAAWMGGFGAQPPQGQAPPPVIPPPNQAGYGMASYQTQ
Chain of UniProt Q53H54 (Q53H54 whole entry, looked up): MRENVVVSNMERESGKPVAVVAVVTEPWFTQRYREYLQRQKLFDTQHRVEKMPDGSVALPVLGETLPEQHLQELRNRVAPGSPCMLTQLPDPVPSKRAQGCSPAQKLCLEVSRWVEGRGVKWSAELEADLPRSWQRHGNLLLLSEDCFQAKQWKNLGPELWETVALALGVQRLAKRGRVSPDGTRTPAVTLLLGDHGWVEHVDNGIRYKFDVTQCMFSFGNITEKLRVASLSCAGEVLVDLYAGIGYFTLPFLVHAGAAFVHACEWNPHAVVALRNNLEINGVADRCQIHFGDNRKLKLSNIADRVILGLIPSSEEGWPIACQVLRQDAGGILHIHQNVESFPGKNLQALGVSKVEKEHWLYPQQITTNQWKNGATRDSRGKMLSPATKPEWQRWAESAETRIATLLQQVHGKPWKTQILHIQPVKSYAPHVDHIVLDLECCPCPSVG

log2 fold change, inactive:
TOR3A (UniProt Q9H497) 0.039, TRAF2 isoform 2 (UniProt Q12933) -0.008, TBRG4 (UniProt Q969Z0) 0.013, TBL3 (UniProt Q12788) 0.074, UBE3B (UniProt Q7Z3V4) -0.04, TRA2A (UniProt Q13595) 0.083, TJP1 isoform 2 (UniProt Q07157) -0.075, TPM4 isoform 2 (UniProt P67936) 0.016, TUBGCP3 (UniProt Q96CW5) -0.044, TGOLN2 isoform 7 (UniProt O43493) -0.025, TSPAN13 (UniProt O95857) 0.202, TIMELESS (UniProt Q9UNS1) -0.018, TRMT2A (UniProt Q8IZ69) -0.005, TTC12 isoform 2 (UniProt Q9H892) -0.006, TMPO (UniProt P42167) -0.019, TBK1 (UniProt Q9UHD2) 0.214, TGFBRAP1 (UniProt Q8WUH2) 0.023, TMEM14C (UniProt Q9P0S9) -0.177, TMEM164 (UniProt Q5U3C3) -0.057, TPM3 (UniProt P06753) 0.035, TTI2 (UniProt Q6NXR4) -0.028, TBC1D23 (UniProt Q9NUY8) -0.018, TRIM25 (UniProt Q14258) 0.064, UBE2D1 (UniProt P51668) -0.042, TPP2 (UniProt Q5VZU9) 0, TRMT12 (UniProt Q53H54) -0.064, TCAF2 (UniProt A6NFQ2) -0.022, TRIM56 (UniProt Q9BRZ2) 0.039, TTC27 (UniProt Q6P3X3) -0.015, UBR5 (UniProt O95071) -0.001, TROAP (UniProt Q12815) 0.035, TUBGCP2 isoform 4 (UniProt Q9BSJ2) -0.014, TTC5 (UniProt Q8N0Z6) 0.017, TRIM33 (UniProt H0Y612) -0.065, TP53RK (UniProt Q96S44) 0.014, TFCP2 (UniProt Q12800) -0.038, TIAL1 isoform 2 (UniProt Q01085) 0, TRIM65 (UniProt Q6PJ69) 0.026, TTF2 (UniProt Q9UNY4) 0.039, TRAPPC9 isoform 2 (UniProt Q96Q05) 0.027

The targets below were run with C1CN(CCC1(CC2=CC=C(C=C2)Cl)N)C3=NC=NC4=C3C=CN4 in the same assay as above.
In short: as §1

log2 fold change, inactive:
TOR3A (UniProt Q9H497) 0.013, TRAF2 isoform 2 (UniProt Q12933) 0.029, TBRG4 (UniProt Q969Z0) 0.008, TBL3 (UniProt Q12788) -0.016, UBE3B (UniProt Q7Z3V4) -0.12, TRA2A (UniProt Q13595) -0.234, TJP1 isoform 2 (UniProt Q07157) 0.039, TPM4 isoform 2 (UniProt P67936) -0.015, TUBGCP3 (UniProt Q96CW5) -0.019, TGOLN2 isoform 7 (UniProt O43493) 0.011, TSPAN13 (UniProt O95857) -0.053, TIMELESS (UniProt Q9UNS1) 0, TRMT2A (UniProt Q8IZ69) 0.002, TTC12 isoform 2 (UniProt Q9H892) 0.034, TMPO (UniProt P42167) -0.032, TBK1 (UniProt Q9UHD2) -0.047, TGFBRAP1 (UniProt Q8WUH2) 0.006, TMEM14C (UniProt Q9P0S9) -0.042, TMEM164 (UniProt Q5U3C3) 0.153, TPM3 (UniProt P06753) -0.021, TTI2 (UniProt Q6NXR4) 0.007, TBC1D23 (UniProt Q9NUY8) -0.001, TRIM25 (UniProt Q14258) 0.021, UBE2D1 (UniProt P51668) 0.015, TPP2 (UniProt Q5VZU9) 0.066, TRMT12 (UniProt Q53H54) 0.07, TCAF2 (UniProt A6NFQ2) -0.047, TRIM56 (UniProt Q9BRZ2) 0.003, TTC27 (UniProt Q6P3X3) 0.006, UBR5 (UniProt O95071) 0.007, TROAP (UniProt Q12815) 0.104, TUBGCP2 isoform 4 (UniProt Q9BSJ2) 0.004, TTC5 (UniProt Q8N0Z6) 0.033, TRIM33 (UniProt H0Y612) -0.023, TP53RK (UniProt Q96S44) -0.022, TFCP2 (UniProt Q12800) -0.044, TIAL1 isoform 2 (UniProt Q01085) 0.017, TRIM65 (UniProt Q6PJ69) 0.007, TTF2 (UniProt Q9UNY4) 0.032, TRAPPC9 isoform 2 (UniProt Q96Q05) 0.034
